Sampled rows, rich in hits. Any-hit rate of the full collection: about 9.4%.
Pf growth 96h – Primary qHTS for delayed death inhibitors of the malarial parasite plastid, 96 hour incubation; 320,000 compounds, 6.9% hits; Potency, µM (highest dose often 28.7 µM), for inactives: at the highest dose activity change, negative = inhibition, most hits filed as inhibitors; AID 504834, 2011; P. falciparum luciferase reporter growth, 96 h; note: % is set by controls: 0 for no effect and ±100 for the full control effect
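Readout is luminescence from an integrated firefly luciferase in P. falciparum. Red cells, 2% hematocrit and 0.05% parasitemia final, were cultured with compound through two parasite generations (96 hours) at 37 C, 5% CO2.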
SARS PLP yeast – qHTS of Yeast-based Assay for SARS-CoV PLP | S. cerevisiae expressing SARS-CoV PLpro, growth rescue | AID 485353, 2010 | Potency, µM (titrated, usually from 32.9 µM), inactives show top-dose activity, positive = growth rescue, usual class: activators | 330,000 compounds, 0.19% hits; calls by dose curve; note: 0% is about no effect; nearly all actives have a fitted effect of over 55% in size
AMA1-RON2 inh – qHTS for Inhibitors of AMA1-RON; Towards Development of Antimalarial Drug Lead: Primary Screen. Plasmodium falciparum AMA1 (3D7) - RON2 peptide interaction. AlphaScreen AMA1-biotinylated RON2 peptide binding. Potency, µM (titrated, usually from 58.2 µM), inactives show at the top dose activity change, negative = inhibition, usual class: inhibitors. 360,000 compounds, 0.2% hits. AID 720542, 2013;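 note: 0% = vehicle wells and -100% = peptide control; nearly all actives have a fitted effect of over 45% in size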
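AMA1 (3D7) with his tag at 25 nM final met compounds first, then biotinylated RON2 peptide at 25 nM; detection used donor plus acceptor beads, 10 µg/mL apiece, read by AlphaScreen after 30 min at room temperature.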
Pf growth 48h – Primary qHTS for delayed death inhibitors of the malarial parasite plastid, 48 hour incubation; P. falciparum luciferase growth in erythrocytes, 48 h; Potency, µM (series often up to 28.7 µM), without a hit: top-dose activity change, negative = inhibition, usual class: inhibitors; 310,000 compounds, 5.9% hits; note: % is set by controls: 0 for no effect and ±100 for the full control effect
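Erythrocytes infected with P. falciparum carrying an integrated firefly luciferase reporter (2% hematocrit, 0.1% parasitemia final) were exposed to compounds in RPMI 1640 with 0.5% Albumax at 37 C, 5% CO2. Growth inhibition was scored as reduced luminescence.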
* hit, by the source's call; ! = not active in a repeat; [ ] = remark or other dose. Unless noted, calls come from the whole dose curve; as a rule, active = well fitted curve in the direction sought with a large enough effect; inconclusive = small, poorly fitted or top-dose-only effect, or another doubt; inactive = no such curve, though single readings can be large; an effect the other way counts as inactive or inconclusive. Potency is the fitted concentration of half-maximal effect.

How did CCOC(=O)c1sc(NC(=O)CSC(=S)N2CCN(C)CC2)nc1C do in these assays?
Pf growth 96h: inconclusive; SARS PLP yeast: 0%; AMA1-RON2 inh: -10%; Pf growth 48h: 8.3µM*

What do the screens show for `S=c1[nH]nc(-c2ccco2)n1-c1ccc(Cl)cc1`?
Pf growth 96h: 30%; SARS PLP yeast: 0%; AMA1-RON2 inh: 83%; Pf growth 48h: 15%

What do the screens show for `Clc1ccc2c(c1)C(c1cccs1)=NNC(c1cccnc1)=N2`?
Pf growth 96h: 1.7µM*; SARS PLP yeast: 5%; AMA1-RON2 inh: -5%; Pf growth 48h: -7%

Results for CC(=O)Oc1ccc(-c2nc3ccccc3c(=O)o2)cc1 ?
Pf growth 96h: 17%; SARS PLP yeast: 7%; AMA1-RON2 inh: -7%; Pf growth 48h: inconclusive

What do the screens show for `COc1ccc(S(=O)(=O)N2CCC(CN3C(=O)c4cccc5cccc(c45)C3=O)CC2)cc1`?
Pf growth 96h: 1.5µM*; SARS PLP yeast: 11%; AMA1-RON2 inh: 15%; Pf growth 48h: inconclusive

What do the screens show for `O=C(CSCc1nc2ccccc2[nH]1)Nc1ccc2ccccc2c1`?
Pf growth 96h: inconclusive; SARS PLP yeast: -1%; AMA1-RON2 inh: -3%; Pf growth 48h: 1%

What do the screens show for `O=C(c1ccc([N+](=O)[O-])o1)N1CCc2ccccc2C1`?
Pf growth 96h: 5.2µM*; SARS PLP yeast: -20%; AMA1-RON2 inh: -3%; Pf growth 48h: inconclusive

Results for CCOc1ccc(-c2cc(C(=O)N3CCN(c4ccccn4)CC3)c3ccccc3n2)cc1 ?
SARS PLP yeast: -5%; AMA1-RON2 inh: -8%; Pf growth 48h: -44%

How did CCN1C(=O)C(CC(=O)Nc2ccc(OC)cc2)N(Cc2cccnc2)C1=S (configuration not stated) do in these assays?
Pf growth 96h: inconclusive; SARS PLP yeast: 0%; AMA1-RON2 inh: 12µM*; Pf growth 48h: 2%

Results for Clc1ccc(OCc2nnc3n2N=C(c2ccc4c(c2)OCCO4)CS3)c(Cl)c1 ?
Pf growth 96h: 18%; SARS PLP yeast: -2%; AMA1-RON2 inh: 10%; Pf growth 48h: inconclusive

How did Cc1noc(C)c1S(=O)(=O)NCCCN1CCN(Cc2ccccc2)CC1 do in these assays?
Pf growth 96h: 4.7µM*; SARS PLP yeast: 4%; Pf growth 48h: 10%

How did CC(OC(=O)c1nsc(Cl)c1Cl)C(=O)NC1CCCCC1 (configuration not stated) do in these assays?
Pf growth 96h: 39%; SARS PLP yeast: -1%; AMA1-RON2 inh: 2%; Pf growth 48h: 15%

How did CC1CCCCC1NC(=O)CSc1nnnn1-c1ccccc1 (configuration not stated) do in these assays?
SARS PLP yeast: 1%; AMA1-RON2 inh: 11%; Pf growth 48h: -8%

How did CCn1ncc([N+](=O)[O-])c1C(=O)n1nc(C)cc1C do in these assays?
Pf growth 96h: 35%; SARS PLP yeast: -12%; AMA1-RON2 inh: 2%; Pf growth 48h: 35%

What do the screens show for `O=C(N/N=C/c1ccccn1)c1cc(-c2ccccc2)nc2ccccc12`?
Pf growth 96h: 13µM*; SARS PLP yeast: -4%; AMA1-RON2 inh: 78%; Pf growth 48h: inconclusive

Results for CC(C)Oc1cc(NC(=O)CSCC(=O)Nc2cccc(C(F)(F)F)c2)c(Cl)cc1Cl ?
Pf growth 96h: 16%; SARS PLP yeast: -29%; AMA1-RON2 inh: -1%; Pf growth 48h: -10%

Results for Cc1ccc(S(=O)(=O)Nc2ccc(O)c3cccnc23)cc1 ?
Pf growth 96h: 9.3µM*; SARS PLP yeast: 2%; AMA1-RON2 inh: 29%; Pf growth 48h: 6.6µM*

How did CCOc1ccc(C(=O)Nc2ccc(NC(=O)c3ccccc3)c(C)c2)cc1[N+](=O)[O-] do in these assays?
Pf growth 96h: 0.21µM*; SARS PLP yeast: 4%; AMA1-RON2 inh: -8%; Pf growth 48h: 12%

What do the screens show for `C=CCN=C1N[C@@H](c2ccccc2)C(C(=O)OC)=C(C)N1CCOC`?
Pf growth 96h: 10µM*!; SARS PLP yeast: 6%; AMA1-RON2 inh: -1%; Pf growth 48h: 34%

Results for CS(=O)(=O)Nc1cccc(NC(=O)c2cccc3c(-c4cccc(C(N)=O)c4)coc23)c1 ?
AMA1-RON2 inh: 19%

How did CC(C)NC(=O)/C(=N\O)c1ccccc1 do in these assays?
Pf growth 96h: 46%; SARS PLP yeast: 0%; AMA1-RON2 inh: -3%; Pf growth 48h: 34%

What do the screens show for `COc1ccc(N2CCN(c3ncnc4c3cnn4-c3ccc(C)cc3C)CC2)cc1`?
Pf growth 96h: 138%; SARS PLP yeast: -7%; AMA1-RON2 inh: -5%; Pf growth 48h: inconclusive

What do the screens show for `COc1ccc(NC(=O)CC2C(=O)N(c3ccc(OC)cc3)C(=O)N2CCN2CCN(C)CC2)cc1` (configuration not stated)?
SARS PLP yeast: 0%; AMA1-RON2 inh: 4%; Pf growth 48h: 2%

How did CCOc1ccccc1N1C(=O)CC(Sc2n[nH]c(-c3ccccc3)n2)C1=O (configuration not stated) do in these assays?
Pf growth 96h: -15%; SARS PLP yeast: -5%; AMA1-RON2 inh: 57%; Pf growth 48h: -20%

Results for Nc1c(S(=O)(=O)c2cccs2)c2nc3ccccc3nc2n1Cc1cccs1 ?
Pf growth 96h: 8.3µM*; SARS PLP yeast: 2%; AMA1-RON2 inh: -1%; Pf growth 48h: inconclusive

What do the screens show for `Cc1onc(-c2ccccc2)c1C(=O)OCC(=O)N(CC(C)C)c1c(N)n(Cc2ccccc2)c(=O)[nH]c1=O`?
Pf growth 96h: inconclusive; SARS PLP yeast: -22%; AMA1-RON2 inh: 3%; Pf growth 48h: 13µM*

What do the screens show for `O=C(Nc1cccc(C(F)(F)F)c1)c1c(O)c2ccccc2[nH]c1=O`?
Pf growth 96h: 15µM*; SARS PLP yeast: 18%; AMA1-RON2 inh: 3%; Pf growth 48h: 28%

How did COc1ccc(C(=O)Nc2ccc(S(=O)(=O)Nc3cc(C)nc(C)n3)cc2)c(OC)c1 do in these assays?
Pf growth 96h: 85%; SARS PLP yeast: -2%; AMA1-RON2 inh: 3%; Pf growth 48h: -25%

How did CC1CCN(C(=O)C2CCC(CNS(=O)(=O)c3cccc4cccnc34)CC2)CC1 (configuration not stated) do in these assays?
Pf growth 96h: 9.3µM*; SARS PLP yeast: -3%

How did CCN(CC(=O)N1CCOCC1)S(=O)(=O)c1ccccc1 do in these assays?
Pf growth 96h: 18%; SARS PLP yeast: -3%; AMA1-RON2 inh: -2%; Pf growth 48h: 13%

How did O=C(O)c1ccc(/C=C2\CCCc3c2nc2ccccc2c3C(=O)O)cc1 do in these assays?
Pf growth 96h: 23%; SARS PLP yeast: -2%; AMA1-RON2 inh: -8%; Pf growth 48h: 16%

Screening data (PubChem BioAssay)
